Results reported in PubChem BioAssay (Tox21).
“And” between values parts separate entries of the source, which are not always exact repeats. Equal values may be shown once. Inconclusive results are not listed. Some structures have more than one record in an assay (separate samples or runs), and their calls can disagree. The source made the active and inactive calls. Unless noted, the call rests on the fitted dose curve; in most records, active means well fitted curve in the direction sought with a large enough effect in the repeat runs; inconclusive means weak or mixed curves; inactive means no such curve, though single readings can be large; an effect the other way counts as inactive or inconclusive.

How the values were obtained:
[1] = target: Luciferin 4-monooxygenase (Photinus pyralis) (UniProt P08659); experiment: qHTS assay to identify small molecule inhibitors of firefly luciferase (AID 1224835); further: nearly all actives have a fitted effect of over 25% in size
Sequence of Luciferin 4-monooxygenase (Photinus pyralis) (P08659 whole entry, looked up): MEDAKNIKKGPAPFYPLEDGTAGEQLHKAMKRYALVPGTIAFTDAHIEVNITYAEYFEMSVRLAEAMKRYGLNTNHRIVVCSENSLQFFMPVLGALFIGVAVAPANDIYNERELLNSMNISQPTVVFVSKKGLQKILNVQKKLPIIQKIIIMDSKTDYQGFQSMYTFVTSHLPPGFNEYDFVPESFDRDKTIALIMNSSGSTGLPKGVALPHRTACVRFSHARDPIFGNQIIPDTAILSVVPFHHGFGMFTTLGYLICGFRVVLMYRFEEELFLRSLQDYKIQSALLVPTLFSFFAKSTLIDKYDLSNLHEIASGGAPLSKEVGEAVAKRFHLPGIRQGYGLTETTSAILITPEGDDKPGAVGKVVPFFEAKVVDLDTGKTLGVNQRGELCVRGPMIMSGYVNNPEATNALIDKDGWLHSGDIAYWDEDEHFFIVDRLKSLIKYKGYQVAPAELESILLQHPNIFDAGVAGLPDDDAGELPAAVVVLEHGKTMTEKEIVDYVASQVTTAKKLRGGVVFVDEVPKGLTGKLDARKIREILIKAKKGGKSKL
Summary of the method: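 Biochemical qHTS: compounds run as interplate titrations against purified firefly enzyme, with D-luciferin and ATP each at its KM concentration. Light output recorded by CCD imaging.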

[2] = qHTS assay to identify small molecule agonists of the constitutive androstane receptor (CAR) signaling pathway - cell viability counter screen (AID 1224836); further: nearly all actives have a fitted effect of over 45% in size
Summary of the method: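 23 h treatment, 37 C, 5% CO2. Cell line: HepG2 stably expressing hCAR with a CYP2B6-2.2kb construct. Co-treatment: PK11195, 0.75 uM final. Read-out: CellTiter-Fluor fluorescence intensity.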

[3] = qHTS assay to identify small molecule antagonists of the constitutive androstane receptor (CAR) signaling pathway - cell viability counter screen (AID 1224837); further: nearly all actives have a fitted effect of over 45% in size
Summary of the method: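 Multiplexed cytotoxicity read-out for the CAR antagonist screen: double-stable HepG2-CYP2B6-hCAR cells co-treated with 50 nM CITCO (final) and compound over 15 concentrations, incubated 23 hr, then assessed by CellTiter-Fluor fluorescence.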

[4] = target: Nuclear receptor subfamily 1 group I member 3 (Homo sapiens) (UniProt Q14994); experiment: qHTS assay to identify small molecule antagonists of the constitutive androstane receptor (CAR) signaling pathway (AID 1224838); further: nearly all actives have a fitted effect of over 40% in size
Sequence of Nuclear receptor subfamily 1 group I member 3 (Homo sapiens) (Q14994 whole entry, looked up): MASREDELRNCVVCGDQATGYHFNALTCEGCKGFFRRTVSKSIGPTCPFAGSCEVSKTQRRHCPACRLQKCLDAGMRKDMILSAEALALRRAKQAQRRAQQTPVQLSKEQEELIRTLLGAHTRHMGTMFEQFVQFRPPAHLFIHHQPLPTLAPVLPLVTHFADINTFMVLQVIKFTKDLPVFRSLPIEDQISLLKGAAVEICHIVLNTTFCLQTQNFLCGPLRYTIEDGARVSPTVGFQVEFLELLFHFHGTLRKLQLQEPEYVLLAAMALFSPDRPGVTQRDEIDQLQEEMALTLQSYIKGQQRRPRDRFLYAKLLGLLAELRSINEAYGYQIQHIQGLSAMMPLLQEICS
Summary of the method: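 Compounds were titrated across 15 concentrations onto HepG2 cells double-stably expressing hCAR and a CYP2B6-2.2kb reporter, together with 50 nM CITCO (final). After 24 h at 37 C, luciferase activity was measured by luminescence.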

[5] = target: Nuclear receptor subfamily 1 group I member 3 (Homo sapiens) (UniProt Q14994); experiment: qHTS assay to identify small molecule agonists of the constitutive androstane receptor (CAR) signaling pathway (AID 1224839); further: nearly all actives have a fitted effect of over 15% in size
Summary of the method: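 Compounds tested at 15 concentrations on HepG2 cells stably harbouring hCAR and CYP2B6-2.2kb reporter constructs, co-treated with PK11195 (0.75 uM final), 24 h at 37 C; luminescent reporter signal quantified.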

[6] = qHTS assay to identify small molecule antagonists of the estrogen related receptor signaling pathway with the pleiotropic PPARgamma coactivator (PGC) from Tox21 10K library - cell viability counter screen (AID 1224840; active means well fitted cell-killing curve with a large enough effect in the repeat runs, not every such curve was filed as active; further: nearly all actives have a fitted effect of over 40% in size)
Summary of the method: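 Step one, plate 2,000 PGC/ERR cells per well; step two, incubate 6 h at 37 C/5% CO2; step three, pin-transfer compounds; step four, incubate 17.5 h; step five, add CellTiter-Fluor and read fluorescence after 30 min.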

[7] = qHTS assay to identify small molecule antagonists of the estrogen related receptor signaling pathway with the pleiotropic PPARgamma coactivator (PGC) from Tox21 10K library (AID 1224841; call rule not given here; further: actives are mostly falling curves and most rising ones were filed inactive; nearly all actives have a fitted effect of over 50% in size)
Summary of the method: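 Antagonism in this quantitative HTS is taken from loss of luciferase signal in PGC/ERR cells. Cells (2,000/well) are treated with compounds in DMSO after a 6 h settling period and read by One-Glo luminescence after 18 h.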

[8] = qHTS assay to identify small molecule agonists of the estrogen related receptor signaling pathway with the pleiotropic PPARgamma coactivator (PGC) from Tox21 10K library (AID 1224842); further: nearly all actives have a fitted effect of over 15% in size
Summary of the method: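 PGC/ERR reporter cell line, 2,000 cells per well, incubated 6 h at 37 C before 23 nL compound in DMSO was added. After 18 h at 37 C, One-Glo luminescence read following 30 min at room temperature.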

Measured: Potency
Potency means the concentration at half of the fitted maximal effect.

c1ccc(N=Nc2ccccc2)cc1
active: [1] 18.2 µM and 22.4 µM
inactive: all other assays above

Nc1ccc(Cl)cc1N
active: [1] 13.1 µM and 7.1 µM | [2] 4.33 µM | [3] 6.86 µM | [4] 217 nM | [8] 8.98 µM and 386 nM
inactive: [6] | [7]

C[C@]12CCC(=O)C[C@@H]1CC[C@@H]1[C@@H]2CC[C@]2(C)[C@@H](O)CC[C@@H]12
inactive: [2] | [6]

CCCCCCOC(=O)c1ccccc1C(=O)OCCCCCC
active: [5] 27.9 µM and 30.6 µM
inactive: [1] | [2] | [4]

CCOC(=S)S
inactive: [2] | [5] | [7] | [8]
active: [4] 24.3 µM and 36.6 µM

CN(C)c1ccc(C(=O)c2ccc(N(C)C)cc2)cc1
active: [1] 35.2 µM and 10 µM | [5] 1.93 µM
inactive: [3] | [4]

Cc1ccccc1[N+](=O)[O-]
inactive: [1] | [2] | [4] | [5]

CCC(C)c1cc([N+](=O)[O-])cc([N+](=O)[O-])c1O (configuration not stated)
inactive and 10.9 µM (active): [7]
inactive and 17.2 µM (active): [6]
inactive: [1] | [4] | [5] | [8]

CCOCN(C(=O)CCl)c1c(C)cccc1CC
active: [5] 18.3 µM and 15.4 µM | [7] 36.4 µM and 13.7 µM
not listed: [3]
inactive: all other assays above

COP(=O)(OC)OC
30.9 µM (active) and inactive: [4]
not listed: [3]
inactive: all other assays above

O=[N+]([O-])c1c(Cl)c(Cl)c(Cl)c(Cl)c1Cl
inactive: [1] | [2] | [4]

CCCCCCCCC(=O)NCc1ccc(O)c(OC)c1
inactive: [1] | [2] | [4] | [5] | [6]

COc1ccc(C=O)cc1
inactive: [1] | [2] | [4] | [5]

CCC(CC)Nc1c([N+](=O)[O-])cc(C)c(C)c1[N+](=O)[O-]
active: [5] 49.2 µM and 24.3 µM
not listed: [3] | [6]
inactive: all other assays above

O=C1C=CC(=O)C=C1
active: [1] 31.9 µM and 22.4 µM
inactive: [2] | [4] | [5]

c1cc(OCC2CO2)ccc1Cc1ccc(OCC2CO2)cc1 (configuration not stated)
inactive: [1] | [2] | [4] | [5]

CCC(C)c1ccc(O)cc1 (configuration not stated)
active: [1] 71.6 µM
not listed: [6]
inactive: all other assays above
